According to PubChem BioAssay (Tox21):
Unmarked numbers belong to inactive results. Records with an inconclusive call do not appear. Entries that show only a call come without a potency. Activity calls are given as the source filed them. Unless noted, calls follow the shape of the full dose curve.

Test system: not listed separately
Assay: qHTS assay to identify small molecule agonists of the sonic hedgehog signaling (Shh) pathway (AID 1259368);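 also: NIH/3T3-derived 3T3Gli1-Luc cells carrying a stable Gli1-driven firefly luciferase reporter; nearly all actives have a fitted effect of over 15% in size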
Settings: NIH/3T3 Gli1-Luc reporter, luciferase, 24 h, active compounds read high; series mostly up to 92.4 µM
Outline: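 Luminescent signal was taken as a measure of Gli1-controlled luciferase expression in stably transfected NIH/3T3-derived cells that had been treated for 24 hr with compounds delivered in DMSO.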

SMILES	outcome	activity change
Cc1ccnc(N)c1	inactive	–
CCn1cc(C(=O)O)c(=O)c2cnc(N3CCCC3)nc21	–	1.04% [at 8.39 µM]
C/C=C(\C)C(C)=O	inactive	–
CCOCCOCC	inactive	–
CCCCCCCCCCCCCBr	inactive	–
CCC(C(=O)OCCN1CCOC(c2ccccc2)C1C)c1ccccc1 (stereo unspecified)	inactive	–
O=C[O][Al]([O]C=O)[O]C=O	inactive	–
Cc1ccc(C(C)NC(=O)[C@@H](NC(=O)OC(C)C)C(C)C)cc1 (stereo partly specified)	inactive	–
CC1(C)CC(OC(=O)CCCCCCCCC(=O)OC2CC(C)(C)NC(C)(C)C2)CC(C)(C)N1	–	0.253% [at 18.9 µM]
CC(=O)O[C@H]1C[C@@H]2CC[C@@]1(C)C2(C)C	inactive	–
[O]=[Mo](=[O])=[O]	–	-1.33% [at 18.9 µM]
C=CC/C=C/C	inactive	–
CSc1cnccn1	inactive	–
[O-][n+]1cccc(/C(Cl)=N/OC[C@@H](O)CN2CCCCC2)c1	inactive	–
COC(=O)CCCCC(CCSS/C(CCO)=C(\C)N(C=O)Cc1cnc(C)nc1N)SC(C)=O (stereo unspecified)	inactive	–
c1ccc(-c2nn[nH]n2)cc1	inactive	–
O=C1CCCCO1	inactive	–
CC1=C(O)C(=O)C(C)O1 (stereo unspecified)	inactive	–
O=C(O)CSCC(=O)NC1CCSC1=O (stereo unspecified)	inactive	–
CC(C)C[C@@H]1[C@H](c2ccccc2)OC(=O)N1CCCN1CCCCCC1	inactive	–
CC(=O)c1cc(C)oc1C	inactive	–
C=C(C)[C@@H]1CC=C(C)C(=O)C1	inactive	–
CC12CCC(C1)C(C)(C)C2O (stereo unspecified)	inactive	–
Cc1c(NC(=O)c2cccnc2)c(=O)n(-c2ccccc2)n1C	inactive	–
CC(=O)C(C)O (stereo unspecified)	inactive	–
CC(=O)CCC1=C(C)CCCC1(C)C	inactive	–
CC1OCCC1=O (stereo unspecified)	inactive	–
O/N=C/C=N/O	inactive	–
CCOC(CN1CCN(CC(C)C(=O)c2ccccc2)CC1)c1ccccc1 (stereo unspecified)	–	0.16% [at 18.9 µM]

Test system: not listed separately
Assay: qHTS assay to identify small molecule antagonists of the sonic hedgehog signaling (Shh) pathway (AID 1259369); also: nearly all actives have a fitted effect of over 45% in size
Settings: NIH/3T3 Gli1-Luc reporter, Shh antagonist, luminescence 24 h; series mostly up to 92.4 µM
Outline: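 Screening used 3T3Gli1-Luc cells at 2,000 per well, compounds delivered in DMSO, and conditioned medium as agonist stimulus; plates incubated 24hr at 37 C and 5% CO2 before a 30min luciferase step.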

SMILES	Potency	activity change, negative = inhibition
CC(=O)OCC(=O)Nc1cc(C#N)cc(NC(=O)COC(C)=O)c1Cl	inactive	–
c1ccc(B(c2ccccc2)c2ccccc2)cc1	inactive	–
Cc1ccnc(N)c1	inactive	–
CCn1cc(C(=O)O)c(=O)c2cnc(N3CCCC3)nc21	–	29.2% [at 8.39 µM]
CC(Oc1cc(Cl)ccc1Cl)C(=O)O (stereo unspecified)	inactive	–
C/C=C(\C)C(C)=O	inactive	–
CCOCCOCC	inactive	–
c1ccc2cnccc2c1	inactive	–
CCCCCCCCCCCCCBr	inactive	–
O=C[O][Al]([O]C=O)[O]C=O	inactive	–
CN(C)CCN(C)CCO	inactive	–
Cc1ccc(C(C)NC(=O)[C@@H](NC(=O)OC(C)C)C(C)C)cc1 (stereo partly specified)	inactive	–
CC1(C)CC(OC(=O)CCCCCCCCC(=O)OC2CC(C)(C)NC(C)(C)C2)CC(C)(C)N1	–	-29.1% [at 19 µM]
[O]=[Mo](=[O])=[O]	–	-0.431% [at 19 µM]
C=CC/C=C/C	inactive	–
CSc1cnccn1	inactive	–

SMILES	Potency	activity change, negative = inhibition
COC(=O)CCCCC(CCSS/C(CCO)=C(\C)N(C=O)Cc1cnc(C)nc1N)SC(C)=O (stereo unspecified)	inactive	–
c1ccc(-c2nn[nH]n2)cc1	inactive	–
C=CCSSCCC	inactive	–
O=C1CCCCO1	inactive	–
CC1=C(O)C(=O)C(C)O1 (stereo unspecified)	inactive	–
COc1nc(N)nc2nc[nH]c12	inactive	–
O=C(O)CSCC(=O)NC1CCSC1=O (stereo unspecified)	inactive	–
CC(C)C[C@@H]1[C@H](c2ccccc2)OC(=O)N1CCCN1CCCCCC1	inactive	–
CC(=O)c1cc(C)oc1C	inactive	–
C=C(C)[C@@H]1CC=C(C)C(=O)C1	inactive	–
CC12CCC(C1)C(C)(C)C2O (stereo unspecified)	inactive	–
Cc1c(NC(=O)c2cccnc2)c(=O)n(-c2ccccc2)n1C	inactive	–
CC(=O)C(C)O (stereo unspecified)	inactive	–
CC1OCCC1=O (stereo unspecified)	inactive	–
O/N=C/C=N/O	inactive	–
CCOC(CN1CCN(CC(C)C(=O)c2ccccc2)CC1)c1ccccc1 (stereo unspecified)	–	-3.93% [at 19 µM]

Target: Estrogen receptor beta (Homo sapiens) (UniProt Q92731)
Sequence (Q92731 whole entry, looked up): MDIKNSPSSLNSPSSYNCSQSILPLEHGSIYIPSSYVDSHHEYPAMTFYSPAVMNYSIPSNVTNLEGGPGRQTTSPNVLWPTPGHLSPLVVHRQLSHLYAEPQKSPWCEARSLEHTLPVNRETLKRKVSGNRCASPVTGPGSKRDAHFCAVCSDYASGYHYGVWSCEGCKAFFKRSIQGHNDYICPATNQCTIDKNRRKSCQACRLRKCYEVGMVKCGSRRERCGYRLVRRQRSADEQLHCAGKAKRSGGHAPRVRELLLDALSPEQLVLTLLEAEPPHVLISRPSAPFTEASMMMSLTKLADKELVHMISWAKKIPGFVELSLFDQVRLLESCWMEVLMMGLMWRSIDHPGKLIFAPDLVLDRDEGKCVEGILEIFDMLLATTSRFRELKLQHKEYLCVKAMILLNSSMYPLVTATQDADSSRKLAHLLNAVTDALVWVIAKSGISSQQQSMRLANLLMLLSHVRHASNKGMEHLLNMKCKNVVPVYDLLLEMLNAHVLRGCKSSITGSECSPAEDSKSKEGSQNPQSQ
Assay: qHTS assay to identify small molecule agonists of the estrogen receptor beta (ER-beta) signaling pathway (AID 1259377; active = well fitted activation curve with a large enough effect in the signal ratio in the repeat runs, not every such curve was filed as active; the % refers to the signal ratio)
Settings: ER-beta-UAS-bla HEK293T, beta-lactamase FRET ratio, 16 h; series mostly up to 92.4 µM
Outline: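 Screening used GripTite ER-beta-UAS-bla cells held in 2% charcoal-stripped FBS medium. After overnight (16 hr) compound incubation at 37C, beta-lactamase activity was detected with a FRET substrate by fluorescence.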

SMILES	Potency	activation
Cc1ccnc(N)c1	inactive	–
CCn1cc(C(=O)O)c(=O)c2cnc(N3CCCC3)nc21	–	4.52% [at 8.39 µM]
CCOCCOCC	inactive	–
CC1(C)CC(OC(=O)CCCCCCCCC(=O)OC2CC(C)(C)NC(C)(C)C2)CC(C)(C)N1	–	-4.04% [at 19 µM]
[O]=[Mo](=[O])=[O]	–	-1.75% [at 19 µM]
CSc1cnccn1	inactive	–
COC(=O)CCCCC(CCSS/C(CCO)=C(\C)N(C=O)Cc1cnc(C)nc1N)SC(C)=O (stereo unspecified)	inactive	–
C=CCSSCCC	inactive	–
O=C(O)CSCC(=O)NC1CCSC1=O (stereo unspecified)	inactive	–
CC(C)C[C@@H]1[C@H](c2ccccc2)OC(=O)N1CCCN1CCCCCC1	inactive	–
C=C(C)[C@@H]1CC=C(C)C(=O)C1	inactive	–
CC12CCC(C1)C(C)(C)C2O (stereo unspecified)	inactive	–
CC(=O)C(C)O (stereo unspecified)	inactive	–
O/N=C/C=N/O	inactive	–

Target: Estrogen receptor beta (Homo sapiens) (UniProt Q92731)
Assay: qHTS assay to identify small molecule antagonists of the estrogen receptor beta (ER-beta) signaling pathway (AID 1259378; active = well fitted inhibition curve with a large enough effect in the signal ratio in the repeat runs, not every such curve was filed as active; the % refers to the signal ratio)
Settings: ER-beta-UAS-bla HEK293T, beta-lactamase FRET ratio, 16 h; series mostly up to 92.4 µM
Outline: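 ER-beta-UAS-bla HEK293T cells in 2% charcoal-stripped FBS medium treated with compound plus 1nM final 17-beta-estradiol for 16 hr at 37C. Beta-lactamase reporter read by FRET substrate fluorescence after 2 hours at room temperature.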

SMILES	Potency	activity, negative = inhibition
CC(=O)OCC(=O)Nc1cc(C#N)cc(NC(=O)COC(C)=O)c1Cl	inactive	–
Cc1ccnc(N)c1	inactive	–
CCn1cc(C(=O)O)c(=O)c2cnc(N3CCCC3)nc21	–	15.3% [at 8.39 µM]
CC(Oc1cc(Cl)ccc1Cl)C(=O)O (stereo unspecified)	inactive	–
CCOCCOCC	inactive	–
CN(C)CCN(C)CCO	inactive	–
CC(=O)O[C@H]1C[C@@H]2CC[C@@]1(C)C2(C)C	inactive	–
[O]=[Mo](=[O])=[O]	–	0.823% [at 19 µM]
C=CC/C=C/C	inactive	–
[O-][n+]1cccc(/C(Cl)=N/OC[C@@H](O)CN2CCCCC2)c1	inactive	–
c1ccc(-c2nn[nH]n2)cc1	inactive	–
C=CCSSCCC	inactive	–
CC1=C(O)C(=O)C(C)O1 (stereo unspecified)	inactive	–
COc1nc(N)nc2nc[nH]c12	inactive	–
O=C(O)CSCC(=O)NC1CCSC1=O (stereo unspecified)	inactive	–
CC(C)C[C@@H]1[C@H](c2ccccc2)OC(=O)N1CCCN1CCCCCC1	inactive	–
CC(=O)c1cc(C)oc1C	inactive	–
CC(=O)C(C)O (stereo unspecified)	inactive	–
CN(C)CC/C=C1/c2ccccc2COc2ccc(CC(=O)O)cc21	inactive	–
CC(=O)CCC1=C(C)CCCC1(C)C	inactive	–
CC1OCCC1=O (stereo unspecified)	inactive	–
